Calls of active or inactive are those of the source.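 How the source made its calls, unless noted: active means visual image review flags a hit and inhibition of aggregation exceeds 20%; inconclusive means visual hit but inhibition at or below 20%; inactive means no hit on visual image review.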
Columns and labels:
[1] = inhibitors of TNFa-induced NFkB p65 translocation, primary screen, imaging, HUVEC, MLSMR starter and 10KST1 sets (AID 438;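 active means inhibition above 20% together with a positive visual image hit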;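 further: compound added about 3h40 before a 20 min TNFalpha stimulation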;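 on inhibition: signal is the nuclear over cytoplasmic p65 intensity ratio per well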); details: HUVEC TNFa-induced p65 nuclear translocation; cell count: measured here: nuclei count (cytotoxicity indicator), at 2.08 µM; inhibition: at 2 µM, stronger effect = higher value, 0% TNFa-plus-vehicle, 100% no-TNFa wells
[2] = inhibitors of mutant huntingtin aggregation, primary screen, imaging, exon1htt(103Q)mCFP cells, high-content imaging (AID 483); details: exon1htt(103Q)mCFP cell line, aggregate imaging, at 2 µM; inhibition of aggregation: stronger effect = higher value; nuclei count: measured here: cell count, toxicity;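 further: compound exposure lasted 3 days before fixation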;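 on nuclei count: percent of the per-plate median nuclei count of sample wells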
[3] = inhibitors of E-selectin induction by TNFa, primary screen, imaging, HUVEC, immunofluorescence, MLSMR starter and 10KST1 sets (AID 487;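 active means visually confirmed hit in the image check and inhibition above 20%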;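 on inhibition: signal is fraction of cell area covered by stained E-selectin grains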;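 on nuclei count: 100% = median nuclei count of all wells on the same plate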); details: HUVEC TNFalpha-induced E-selectin immunofluorescence imaging, at 2 µM; inhibition: stronger effect = higher value; nuclei count: measured here: cell number, toxicity
[4] = molecular target: Voltage-gated potassium channel subunit beta-2 (Rattus norvegicus) (UniProt P62483); experiment: KvBeta enzyme negative modulators, primary screen, biochemical, NADPH fluorescence (AID 622;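 active means fluorescence slope higher than the sample average by over 3 SD, cut at about -0.22 in these data, passing the limit was not always enough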;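 further: slope of raw intensity against log time taken from 70 to 1610 s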); details: recombinant KvBeta, 4-cyanobenzaldehyde reduction, at 10 µM, stronger effect = higher value
Voltage-gated potassium channel subunit beta-2 (Rattus norvegicus), sequence (P62483 whole entry, looked up): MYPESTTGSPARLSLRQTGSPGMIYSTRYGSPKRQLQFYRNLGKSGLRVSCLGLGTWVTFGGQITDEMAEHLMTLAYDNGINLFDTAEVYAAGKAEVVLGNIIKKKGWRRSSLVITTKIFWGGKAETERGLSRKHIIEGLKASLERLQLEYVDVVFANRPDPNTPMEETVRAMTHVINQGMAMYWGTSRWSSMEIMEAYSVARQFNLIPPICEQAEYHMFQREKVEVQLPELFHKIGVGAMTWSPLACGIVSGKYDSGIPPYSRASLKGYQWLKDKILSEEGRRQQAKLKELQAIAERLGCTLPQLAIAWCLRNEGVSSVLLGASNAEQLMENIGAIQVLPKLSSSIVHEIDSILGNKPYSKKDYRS

[5] = molecular target: Voltage-gated potassium channel subunit beta-2 (Rattus norvegicus) (UniProt P62483); experiment: KvBeta positive modulators, primary screen, biochemical, NADPH fluorescence (AID 623;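 active means NADPH fluorescence slope more negative than the mean of all samples by about 3 SD, 99.7% confidence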;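 further: fluorescence intensity change per second fitted from 20 to 320 s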); details: Recombinant KvBeta, NADPH fluorescence decrease slope, 10 min; at 10 µM; stronger effect = lower value
[6] = molecular target: Alpha-2C adrenergic receptor (Homo sapiens) (UniProt P18825); experiment: modulators of alpha2C/GIRK thallium flux, primary screen, cell-based, HEK293 alpha2C/GIRK1/2 (AID 624;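 active means fluorescence slope after compound addition differing from the mean of all screened samples at 99.7% confidence, in either direction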;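 further: slope of fluorescence ratio to pre-addition baseline per second over 15 to 24 s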); details: thallium flux BTC fluorescence, at 10 µM, actives lie on both sides
Alpha-2C adrenergic receptor (Homo sapiens), sequence (P18825 whole entry, looked up): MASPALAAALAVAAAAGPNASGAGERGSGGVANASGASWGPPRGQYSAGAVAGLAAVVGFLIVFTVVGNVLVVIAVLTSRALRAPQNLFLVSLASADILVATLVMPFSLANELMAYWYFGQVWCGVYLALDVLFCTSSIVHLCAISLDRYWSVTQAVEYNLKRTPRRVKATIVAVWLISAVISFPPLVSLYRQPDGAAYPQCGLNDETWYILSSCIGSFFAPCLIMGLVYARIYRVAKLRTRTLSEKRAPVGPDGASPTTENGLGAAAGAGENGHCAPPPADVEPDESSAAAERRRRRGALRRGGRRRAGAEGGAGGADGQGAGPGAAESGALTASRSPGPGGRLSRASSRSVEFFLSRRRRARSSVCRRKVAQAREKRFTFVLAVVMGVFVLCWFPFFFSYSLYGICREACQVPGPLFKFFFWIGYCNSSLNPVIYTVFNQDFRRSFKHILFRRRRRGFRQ

[7] = inhibitors of Sendai virus-induced IRF3 signaling, primary screen, TLR/RLR signaling modifier project, cell-based, Sendai virus stimulus, luciferase, 10K MLSCN set (AID 602276;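 active means inhibition at or above 50% at 10 µM; inactive means inhibition below 50%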;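 further: firefly luciferase from ISG56 promoter only with Renilla not read in this screen; 0% = Sendai virus plus DMSO and 100% = medium plus DMSO without virus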); details: HEK293 RL24 IRF3 luciferase reporter, at 10 µM, stronger effect = higher value
[8] = inhibitors of poly I:C-induced TLR3 signaling, primary screen, cell-based, poly I:C stimulus, luciferase, 10K MLSCN set (AID 602277;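 active means inhibition of the reporter signal at or above 50%; inactive means inhibition below 50%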); details: HEK293-TLR3 RL24 IRF3 luciferase reporter, at 10 µM, stronger effect = higher value

| Compound | cell count [1] | inhibition [1] | inhibition of aggregation [2] | nuclei count [2] [%] | inhibition [3] | nuclei count [3] [%] | fluorescence slope [4] | NADPH fluorescence slope [5] | slope [6] | inhibition [7] | inhibition [8] |
| --- | --- | --- | --- | --- | --- | --- | --- | --- | --- | --- | --- |
| CCN1CCN(c2ncnc3c2cnn3-c2ccc(C)cc2C)CC1 | 561 | 1.3% (inactive) | -28.5% (inactive) | 94.2 | 1.5% (inactive) | 112 | -0.538 (inactive) | -1.4e-05 (inactive) | 0.00772 (inactive) | 10.8% (inactive) | 18.9% (inactive) |
| C/C=C/Cn1c(SCCCc2ccccc2)nc2c1c(=O)[nH]c(=O)n2C | 658 | -6.4% (inactive) | -13.8% (inactive) | 101 | -13.9% (inactive) | 102 | -0.517 (inactive) | -1.9e-05 (inactive) | 0.00629 (inactive) | 1.4% (inactive) | 5.27% (inactive) |
| CN(C)CCCN1C(=O)C(=O)/C(=C(/O)c2ccncc2)C1c1cccc(Br)c1 (centres undefined) | 245 | -2.8% (inactive) | -9.4% (inactive) | 94.1 | 1.2% (inactive) | 103 | -0.612 (inactive) | -7.1e-05 (inactive) | 0.00373 (inactive) | -6.87% (inactive) | -3.17% (inactive) |
| CC(=O)c1ccc(OCC(O)CN2CC(C)OC(C)C2)cc1 (centres undefined) | 310 | 8.6% (inactive) | 15% (inactive) | 92.4 | 0.4% (inactive) | 98.9 | -0.613 (inactive) | 9.2e-06 (inactive) | 0.00724 (inactive) | 9.28% (inactive) | 16.8% (inactive) |
| CCCC(=O)Nc1cc(C)c(NC(=O)c2ccccn2)cn1 | 418 | 13.7% (inactive) | 19.4% (inactive) | 89.7 | -10.2% (inactive) | 110 | -0.606 (inactive) | -5.2e-05 (inactive) | 0.007 (inactive) | 4.7% (inactive) | 11.8% (inactive) |
| CCOC(=O)c1ccccc1NC(=O)c1ccc(NS(C)(=O)=O)cc1 | 485 | -2.2% (inactive) | 10.4% (inactive) | 90.2 | 26.8% (inactive) | 86 | -0.473 (inactive) | -6e-06 (inactive) | 0.00606 (inactive) | 6.8% (inactive) | 11.4% (inactive) |
| CCn1nc(C)c(NC(=O)c2cc(Br)ccc2Cl)c1C | 497 | -5.8% (inactive) | -21.4% (inactive) | 111 | -17.6% (inactive) | 115 | -0.445 (inactive) | -0.000104 (inactive) | 0.00617 (inactive) | 14.4% (inactive) | 25% (inactive) |
| CCOc1cc(/C=N/n2cnnc2)cc(Br)c1O | 819 | 4.2% (inactive) | -15.3% (inactive) | 100 | -30.9% (inactive) | 124 | -0.381 (inactive) | -4.4e-06 (inactive) | 0.00481 (inactive) | 13.1% (inactive) | 7.19% (inactive) |
| CC1(C)CC(=O)C2=C(C1)OC(N)=C(C#N)C2C1CC=CCC1 (centres undefined) | 569 | 2.4% (inactive) | 1.3% (inactive) | 119 | -52% (inactive) | 89.2 | -0.556 (inactive) | -1.7e-05 (inactive) | 0.00554 (inactive) | 16% (inactive) | 22.1% (inactive) |
| CN=Cc1cc(-c2ccccc2)sc1O | 330 | -2% (inactive) | -19.3% (inactive) | 126 | -90.3% (inactive) | 114 | -0.574 (inactive) | -1.5e-05 (inactive) | 0.00861 (inactive) | -23.3% (inactive) | -118% (inactive) |
| c1coc(CN2CN=C(Nc3nc4ccccc4s3)NC2)c1 | 604 | -1.5% (inactive) | -13.8% (inactive) | 106 | 13.3% (inactive) | 109 | -0.357 (inactive) | -2.5e-05 (inactive) | 0.00455 (inactive) | -12.9% (inactive) | -7.25% (inactive) |
| CC(=O)N1CCN=C1SCc1c(F)cccc1Cl | 509 | 9.8% (inactive) | -12.4% (inactive) | 110 | 9.3% (inactive) | 93.3 | -0.626 (inactive) | 1.8e-05 (inactive) | 0.00565 (inactive) | -11.7% (inactive) | 4.78% (inactive) |
| O=C(NCC1COc2ccccc2O1)c1ccccc1 (centres undefined) | 279 | -1.7% (inactive) | -0.5% (inactive) | 104 | 7.4% (inactive) | 90.3 | -0.62 (inactive) | 3.5e-06 (inactive) | 0.00453 (inactive) | -21% (inactive) | -82.8% (inactive) |
| CC(=O)c1ccc(-c2nc3ccccc3n2C)o1 | 365 | 4.7% (inactive) | -13.2% (inactive) | 105 | -11.8% (inactive) | 108 | -0.0212 (active) | 5.6e-07 (inactive) | 0.00571 (inactive) | -22.8% (inactive) | -73.6% (inactive) |

Source: PubChem BioAssay
